PERK inh: inhibitors of human PERK kinase; Q9NZJ5; CHO PERK-DD fusion, SEAP luminescence translation reporter; inhibition, % at 5.6 µM; 220,000 compounds, 0.17% hits; AID 1416;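 active means inhibition above the mean inhibition of all tested compounds plus 3 SD, set separately per screening campaign, cut at about 2.9% in these data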;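 further: PERK kinase domain activated by AP20187 dimerizer at 100 nM; 0% = DMSO with dimerizer and 100% = rapamycin at 8.4 µM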
Target sequence (Q9NZJ5 whole entry, looked up, the tested form may be a part): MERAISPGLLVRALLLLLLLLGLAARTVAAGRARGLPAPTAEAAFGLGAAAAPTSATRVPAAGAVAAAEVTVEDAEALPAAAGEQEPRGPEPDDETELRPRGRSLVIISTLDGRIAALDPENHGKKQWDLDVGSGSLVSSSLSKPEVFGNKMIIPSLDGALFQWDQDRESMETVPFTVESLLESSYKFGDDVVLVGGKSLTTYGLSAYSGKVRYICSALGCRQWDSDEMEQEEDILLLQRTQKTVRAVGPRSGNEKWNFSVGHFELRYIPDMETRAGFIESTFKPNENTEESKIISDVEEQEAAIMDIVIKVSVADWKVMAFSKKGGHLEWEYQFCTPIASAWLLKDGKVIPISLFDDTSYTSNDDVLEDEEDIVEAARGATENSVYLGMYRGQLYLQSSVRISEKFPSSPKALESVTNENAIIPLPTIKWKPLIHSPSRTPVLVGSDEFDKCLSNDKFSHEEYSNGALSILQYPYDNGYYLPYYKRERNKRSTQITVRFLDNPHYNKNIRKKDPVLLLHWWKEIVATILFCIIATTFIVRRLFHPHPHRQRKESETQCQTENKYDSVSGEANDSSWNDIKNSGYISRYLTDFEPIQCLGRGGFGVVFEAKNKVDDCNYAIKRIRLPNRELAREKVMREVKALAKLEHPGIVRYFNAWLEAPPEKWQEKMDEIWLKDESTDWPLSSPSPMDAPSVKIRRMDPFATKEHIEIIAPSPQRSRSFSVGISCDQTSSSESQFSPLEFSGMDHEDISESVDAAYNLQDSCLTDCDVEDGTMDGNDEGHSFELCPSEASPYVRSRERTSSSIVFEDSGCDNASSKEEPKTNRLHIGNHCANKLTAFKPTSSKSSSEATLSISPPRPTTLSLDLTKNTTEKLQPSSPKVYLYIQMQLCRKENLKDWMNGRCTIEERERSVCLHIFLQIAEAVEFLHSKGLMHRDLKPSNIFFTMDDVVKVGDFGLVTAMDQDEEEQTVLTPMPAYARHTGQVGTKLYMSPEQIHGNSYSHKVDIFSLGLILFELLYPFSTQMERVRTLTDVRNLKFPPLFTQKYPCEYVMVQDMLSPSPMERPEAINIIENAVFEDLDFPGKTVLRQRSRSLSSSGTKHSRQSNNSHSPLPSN
MLLE-PAM2 inh: inhibitors of microRNA-mediated deadenylation, human PABP1 MLLE binding; 360,000 compounds, 0.36% hits; P11940; GST-MLLE / FITC-PAM2 fluorescence polarization; inhibition, % at 20 µM; in the data active means inhibition above about 35%, passing the limit was not always enough;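 further: plate controls were DMSO wells with GST-MLLE for no effect and wells lacking GST-MLLE protein for full effect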
eIF4H inh: inhibitors of RNA binding by human eIF4H. inhibition, % at 35 µM. eIF4H fluorescence polarization binding assay. 290,000 compounds, 0.94% hits. AID 2012;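 further: calls also rest on retests at 20 µM and on dose response follow-up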
PABP FP inh: PABP-poly(A) binding inhibition; P11940; PABP-poly(A) RNA binding, fluorescence polarization; calls only at 35 µM; 290,000 compounds, 1% hits; AID 2014;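 further: calls also rest on retests at 20 µM and on dose response follow-up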
eIF4E-4G inh: blocks eIF4E binding to eIF4G; P63073+Q04637; TR-FRET eIF4E-eIF4GI(517-606) binding, 2 h; AID 782; 220,000 compounds, 0.37% hits; inhibition, % at 21.7 µM;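 active means inhibition above about 30%, limit read from the data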;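 further: 0% = full FRET control wells and 100% = background wells lacking eIF4GI fragment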
Starred values were filed as active, the others as inactive; [ ] = dose if it differs, or a comment. Sampled rows, rich in hits. Any-hit rate of the full collection: about 1.6%. Unless noted, how the calls were made is not given here.

Screening CCn1c(CCn2c3ccccc3c3ccccc32)n[nH]c1=S returned PERK inh -0.6, MLLE-PAM2 inh 13.9, eIF4H inh -1.2, PABP FP inh inactive and eIF4E-4G inh -7.3.
CC(=O)Nc1ccc(N/C=C2/CCCC2=O)cc1 was read as PERK inh -0.7, MLLE-PAM2 inh -7.4, eIF4H inh -4.3, PABP FP inh inactive and eIF4E-4G inh -1.1.
Screening CCCc1cc(=O)[nH]c(SCC(=O)Nc2nonc2N)n1 returned PERK inh 1.0, MLLE-PAM2 inh 41.1*, eIF4H inh 4.2, PABP FP inh inactive and eIF4E-4G inh 3.4.
For COc1cc(OC)c(N(C)S(=O)(=O)c2cccc(C(=O)OCC(=O)N(C)C3CCCCC3)c2)cc1Cl the results were MLLE-PAM2 inh -9.4.
For O=C1NC(c2ccncc2)C(C(=O)c2cccs2)C(O)(C(F)(F)F)N1 (centres undefined) the results were PERK inh 3.0*, MLLE-PAM2 inh -3.5, eIF4H inh -0.8, PABP FP inh inactive and eIF4E-4G inh 9.9.
For O=C(Nc1ccc2c(c1)nc1n2CCOC1)c1ccco1 the results were PERK inh 1.4, MLLE-PAM2 inh 12.2, eIF4H inh -5.3, PABP FP inh inactive and eIF4E-4G inh -3.2.
`Cc1c(C)n(Cc2ccc(F)cc2)c2ccc(C(=O)NCCCN3CCOCC3)cc12` gave MLLE-PAM2 inh -4.2, eIF4H inh -4.5 and PABP FP inh inactive.
For NC(=O)CC(NC(=O)c1ccccc1)c1ccc(NCCc2cccc(F)c2)c([N+](=O)[O-])c1 (centres undefined) the results were MLLE-PAM2 inh 4.8, eIF4H inh -13.4, PABP FP inh inactive and eIF4E-4G inh 95.8*.
Screening CCc1ccc(N2C(=O)C(Cl)=C(Nc3ccc(C(=O)N4CCCC4)cc3)C2=O)cc1 returned MLLE-PAM2 inh -9.8.
Screening CC(=O)Nc1ccc(S(=O)(=O)N(C)CC(=O)OCC(=O)N2CC(C)OC(C)C2)cc1 (centres undefined) returned MLLE-PAM2 inh 14.4.
`CCN(CC)c1ccc2nc3ccc(N)cc3[n+](-c3ccccc3)c2c1` gave MLLE-PAM2 inh 76.6.
`Cc1cc(Cl)ccc1OCCCC(=O)Nc1ccc(S(=O)(=O)Nc2ncccn2)cc1` gave MLLE-PAM2 inh -2.5, eIF4H inh 13.4 and PABP FP inh inactive.
O=C(CNc1ccc2ccccc2c1)N/N=C/c1ccc(OC(=O)/C=C/c2ccco2)cc1 was read as PERK inh 0.1, MLLE-PAM2 inh -32.1, eIF4H inh 71.2*, PABP FP inh active and eIF4E-4G inh 7.3.
COc1ccc(NC(C)=[N+](C)CCNS(=O)(=O)c2ccc(Cl)cc2)cc1 was read as MLLE-PAM2 inh -49.5, eIF4H inh -15.7 and PABP FP inh active.
`Nc1nonc1-c1nc2ccccc2n1CC(=O)N/N=C/c1ccc(-c2cccc(C(=O)O)c2)o1` gave PERK inh 0.7, MLLE-PAM2 inh 3.1, eIF4H inh 86.2*, PABP FP inh active and eIF4E-4G inh 6.0.
Screening Cn1cccc1/C=C1\CCC/C(=C\c2cccn2C)C1=O returned PERK inh -0.3, MLLE-PAM2 inh inactive, eIF4H inh 52.1*, PABP FP inh active and eIF4E-4G inh 1.3.
Screening COc1ccc(C2=NOC(Cn3nc(-c4ccccc4C)cc3C(=O)O)C2)cc1 (centres undefined) returned MLLE-PAM2 inh -4.6.
Screening CC(=O)Nc1ccc(NC(=S)NC(=O)c2ccc(-c3ccccc3)cc2)cc1 returned MLLE-PAM2 inh 33.5.
For O=C(CC1SC2=NCCN2C1=O)Nc1ccccc1 (centres undefined) the results were PERK inh 0.3, MLLE-PAM2 inh -7.9, eIF4H inh 1.6, PABP FP inh inactive and eIF4E-4G inh 2.6.
Cc1ccc(-n2c(C)cc(/C([O-])=C(/C(=S)Nc3ccc(F)c(Cl)c3)[n+]3ccccc3)c2C)cc1 was read as PERK inh 0.9, MLLE-PAM2 inh -37.8, eIF4H inh 21.2, PABP FP inh inactive and eIF4E-4G inh -28.5.
Screening COc1cc(C(=O)N=c2sccn2C)c([N+](=O)[O-])cc1OC returned MLLE-PAM2 inh -47.9, eIF4H inh -9.6 and PABP FP inh inactive.
`COc1ccc(-c2nc(CS(=O)CC(=O)NCC3CCCO3)c(C)o2)cc1` (centres undefined) gave PERK inh 0.6, MLLE-PAM2 inh 14.3, eIF4H inh 0.2, PABP FP inh inactive and eIF4E-4G inh 0.4.
N#Cc1ccc2c(=O)n(-c3ccccc3)sc2c1 was read as MLLE-PAM2 inh 39.4*.
`COc1ccc(NC(=O)CSc2nnc(CCC(=O)O)c(=O)n2N)cc1` gave PERK inh 0.6, MLLE-PAM2 inh 46.0*, eIF4H inh 5.7, PABP FP inh inactive and eIF4E-4G inh -5.8.
Screening Clc1ccc(CSc2nnc(CNc3cccc(Cl)c3)o2)cc1 returned PERK inh 0.6, MLLE-PAM2 inh -3.7, eIF4H inh 63.0*, PABP FP inh active and eIF4E-4G inh 5.8.
For COCCN(C(=O)/C=C/c1ccccc1)c1nnc(-c2cccnc2)s1 the results were PERK inh -0.1, MLLE-PAM2 inh -13.5, eIF4H inh 51.5, PABP FP inh active and eIF4E-4G inh -4.5.
Screening CCn1nc(C(=O)Nc2ccc(S(=O)(=O)Nc3ncccn3)cc2)c2ccccc2c1=O returned PERK inh -0.5, MLLE-PAM2 inh -11.9, eIF4H inh 3.0, PABP FP inh inactive and eIF4E-4G inh 1.9.
Nc1ncnc(N2CCOCC2)c1N was read as PERK inh 0.7, MLLE-PAM2 inh -1.3, eIF4H inh 87.3*, PABP FP inh active and eIF4E-4G inh 14.8.
Screening COc1ccc(-c2ccc(-c3noc(-c4ccccc4C)n3)c(OC)n2)cc1 returned PERK inh -0.2, MLLE-PAM2 inh -21.7, eIF4H inh 43.7, PABP FP inh inactive and eIF4E-4G inh -3.8.
Cc1ccc(S(=O)(=O)NCCn2cnc([N+](=O)[O-])n2)cc1 was read as MLLE-PAM2 inh -7.0, eIF4H inh 4.2 and PABP FP inh inactive.
Screening COc1ccc(Sc2nnc(Cc3ccccc3)c3ccccc23)cc1 returned PERK inh 0.8, MLLE-PAM2 inh 39.8*, eIF4H inh -11.1, PABP FP inh inactive and eIF4E-4G inh -3.7.
Screening CC(=O)Nc1ccc(NC(=O)c2ccc(-c3ccc([N+](=O)[O-])cc3)o2)cc1 returned MLLE-PAM2 inh 1.2, eIF4H inh 53.4* and PABP FP inh inactive.
Screening C[C@H](NC(=O)c1ncn2c1C(=O)N[C@@H](C)C2)C(=O)OC(C)(C)C returned MLLE-PAM2 inh -3.6.
O=c1c2ccccc2c(C=Nc2ccccc2O)c(O)n1-c1nccs1 was read as PERK inh 0.5, MLLE-PAM2 inh -66.9, eIF4H inh 115.6, PABP FP inh active and eIF4E-4G inh 0.3.
`COC/C=C/C1=CC2=CC(=O)C(C)(OC(=O)c3cnc4ccccc4n3)C(=O)C2=CN1Cc1ccc(OC)cc1` (centres undefined) gave MLLE-PAM2 inh 5.8, eIF4H inh 50.1*, PABP FP inh inactive and eIF4E-4G inh 5.5.
CC(=O)N1CCC2(CC1)C/C(=N\NC(=S)Nc1ccccc1C)c1cc(O)ccc1O2 was read as PERK inh -0.3, MLLE-PAM2 inh 35.6, eIF4H inh 8.5*, PABP FP inh inactive and eIF4E-4G inh 0.0.
CCOC(=O)C1=C(C)N=c2s/c(=C/c3ccc(OCC(=O)O)cc3)c(=O)n2C1c1ccc(SC)cc1 (centres undefined) was read as MLLE-PAM2 inh -129.3, eIF4H inh 62.9* and PABP FP inh active.

Screening data deposited in PubChem BioAssay by several laboratories.
